# In the supplement of paper PMC7366291:
# Counter-ions that a name gives are not always drawn. ± gives the standard deviation.
# Tested on: Danio rerio Tg(wt1b:EGFP) embryo, pronephros
# Assay: glomerular separation, fold change vs DMSO control; higher = glomeruli further apart (abnormal)
# Conditions: 25 µM; exposure: 24-48 hpf
# How it was run: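 Each feature value is a fold change relative to the mean of same-day DMSO-treated embryos. Embryos of the Tg(wt1b:EGFP) zebrafish line, dechorionated, received 25 μM compound in 0.5% DMSO from 24 to 48 hpf at 28.5°C, in HEPES-buffered E3 with 0.003% PTU. Distances and angles were computed by a Fiji macro from 16 manually set reference points on maximum projections of dorsal pronephros images, and values beyond 2 SD of the feature mean were removed.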
row,Compound,glomerular separation
1,CCC1(CC)C(=O)C=CNC1=O [Pyrithyldione],0.785 ± 0.31
2,CCN(CC)C(C)C(=O)c1ccccc1 (stereo unspecified) [Amfepramone hydrochloride],0.872 ± 0.24
3,CN(C)C(=O)Oc1cccc([N+](C)(C)C)c1 [Neostigmine bromide],0.984 ± 0.28
4,CCC(=O)O[C@@](Cc1ccccc1)(c1ccccc1)[C@@H](C)CN(C)C [Levopropoxyphene napsylate],1.29 ± 0.53
5,COc1ccc2c(c1)[C@]13CCCC[C@@H]1[C@H](C2)N(C)CC3 [Dextromethorphan hydrobromide monohydrate],1.03 ± 0.23
6,CCN[C@@H](C)Cc1cccc(C(F)(F)F)c1 [Dexfenfluramine hydrochloride],0.736 ± 0.23
7,CC[C@@H](CO)NC(=O)[C@@H]1C=C2c3cccc4[nH]cc(c34)C[C@H]2N(C)C1 [Methylergometrine maleate],1.12 ± 0.46
8,CCC(COC(=O)c1cc(OC)c(OC)c(OC)c1)(c1ccccc1)N(C)C (stereo unspecified) [Trimebutine],0.875 ± 0.36
9,O=C(CCCN1CCC2(CC1)C(=O)NCN2c1ccccc1)c1ccc(F)cc1 [Spiperone],1.21 ± 0.45
10,CCC1(C)CC(=O)NC(=O)C1 [Bemegride],0.891 ± 0.28
11,CN1C(=O)CCS(=O)(=O)C1c1ccc(Cl)cc1 (stereo unspecified) [Chlormezanone],1.15 ± 0.46
12,CC(C)N(CCC(C(N)=O)(c1ccccc1)c1ccccn1)C(C)C (stereo unspecified) [Disopyramide],0.9 ± 0.32
13,C[C@]12CCC(=O)C(O)=C1CC[C@@H]1[C@@H]2CC[C@]2(C)C(=O)CC[C@@H]12 [Formestane],1.16 ± 0.45
14,NC(=O)C[S+]([O-])C(c1ccccc1)c1ccccc1 (stereo unspecified) [Modafinil],1.04 ± 0.25
15,NC(=O)OCCCc1ccccc1 [Phenprobamate],0.999 ± 0.4
16,CC(Cc1ccc(O)cc1)NCC(O)c1cc(O)cc(O)c1 (stereo unspecified) [Fenoterol hydrobromide],1.33 ± 0.53

row,Compound,glomerular separation
1,C#CCN(C)[C@H](C)Cc1ccccc1 [Selegiline hydrochloride],0.996 ± 0.51
2,C[C@]12CCC(=O)C=C1C=C[C@@H]1[C@@H]2CC[C@@]2(C)[C@H]1CC[C@@]2(O)CCC(=O)O [Canrenoic acid potassium salt],1.07 ± 0.36
3,CC(=O)[C@H]1CC[C@H]2[C@@H]3CC[C@H]4C[C@H](O)CC[C@]4(C)[C@H]3C(=O)C[C@]12C [Alfaxalone],0.896 ± 0.36
4,O=C(CCCN1CCC(n2c(=O)[nH]c3ccccc32)CC1)c1ccc(F)cc1 [Benperidol],1.04 ± 0.25
5,C#C[C@]1(O)CC[C@H]2[C@@H]3CCC4=CC(=O)CCC4=C3C=C[C@@]21CC [Gestrinone],1.64 ± 0.91
6,CC(Cc1ccccc1)NCCC(c1ccccc1)c1ccccc1 (stereo unspecified) [Prenylamine lactate],1.05 ± 0.22
7,C[N+]1(C)[C@@H]2CC[C@H]1C[C@@H](OC(=O)C(CO)c1ccccc1)C2 (stereo partly specified) [Methylatropine nitrate],1.01 ± 0.39
8,O=P1(NCCCl)OCCCN1CCCl (stereo unspecified) [Ifosfamide],1.05 ± 0.39
9,C[C@@H]1CN([C@H]2CC[C@](C#N)(c3ccc(F)cc3)CC2)CC[C@]1(C(=O)O)c1ccccc1 [Levocabastine hydrochloride],1.19 ± 0.32
10,CC(C)c1c(CN(C)C(C)Cc2ccccc2)n(C)n(-c2ccccc2)c1=O (stereo unspecified) [Famprofazone],0.985 ± 0.39
11,NCCc1c[nH]c2ccc(O)cc12 [Serotonin hydrochloride],1.61 ± 1.2
12,CN[C@@H]1[C@@H](O)[C@@H](O[C@@H]2[C@@H](O)[C@H](O[C@H]3O[C@H](CN)CC[C@H]3N)[C@@H](N)C[C@H]2N)OC[C@]1(C)O.CN[C@@H]1[C@@H](O)[C@@H](O[C@@H]2[C@@H](O)[C@H](O[C@H]3O[C@H]([C@@H](C)N)CC[C@H]3N)[C@@H](N)C[C@H]2N)OC[C@]1(C)O.CN[C@@H]1[C@@H](O)[C@@H](O[C@@H]2[C@@H](O)[C@H](O[C@H]3O[C@H]([C@@H](C)NC)CC[C@H]3N)[C@@H](N)C[C@H]2N)OC[C@]1(C)O [Gentamicine sulfate],0.941 ± 0.25
13,CC(C)[N+](C)(CCC(C(N)=O)(c1ccccc1)c1ccccc1)C(C)C [Isopropamide iodide],0.996 ± 0.45
14,C[C@@H]1C[C@@H]([C@H](O)CC2CC(=O)NC(=O)C2)C(=O)[C@@H](C)C1 [Cycloheximide],0.972 ± 0.45
15,CCC1=C[C@H]2CN3CCc4c([nH]c5ccccc45)[C@](C(=O)OC)(C2)[C@H]13 [Catharanthine],0.982 ± 0.32
